# Results filed as inconclusive are left out. Active and inactive are the calls of the source. The call rests on the fitted dose curve; in most records, active means well fitted cell-killing curve with a large enough effect in the repeat runs; inconclusive means weak or mixed curves; inactive means flat fitted curve, though single readings scatter.
# Assay: qHTS assay to identify small molecule antagonists of the estrogen receptor beta (ER-beta) signaling pathway - cell viability counter screen (AID 1259382); further: nearly all actives have a fitted effect of over 55% in size
# Conditions: ER-beta-UAS-bla HEK293T viability, CellTiter-Glo luminescence, 16 h; series mostly up to 92.4 µM; activity change, negative = cytotoxicity: at the top concentration
# Description: U.S. Tox21 Program National Center for Advancing Translational Sciences [NCATS] NIH Chemical Genomics Center [NCGC] U.S. Environmental Protection Agency [EPA] National Institutes of Environmental Health Sciences [NIEHS] National Toxicology Program [NTP] U.S. Food and Drug Administration [FDA] Tox21 Assay Overview: Estrogen receptor (ER), a nuclear hormone receptor, plays an important role in development, metabolic homeostasis and reproduction. Two subtypes of ER, ER-alpha and ER-beta, have similar expression patterns with some uniqueness in both types. Endocrine disrupting chemicals (EDCs) and their interactions with steroid hormone receptors like ER causes disruption of normal endocrine function. To identify the compounds that inhibit ER signaling, an ER-beta-UAS-bla GripTite cell line (Life Technologies, Madison, WI, USA) containing a beta-lactamase reporter gene under the control of an UAS response element was used to screen Tox21 10K compound library. The cytotoxicity of the Tox21 compound library against the ER-beta-bla cell line was tested in parallel by measuring the cell viability using CellTiter-Glo assay in the same wells.
# Tox21 Assay Protocol Summary: ER-beta-UAS-bla HEK293T cells were dispensed at 2,000 cells/4 uL of assay medium containing 2% charcoal stripped FBS per well into black wall/clear-bottom 1536-well plates using a Multidrop Combi (ThermoFisher Scientific, Waltham, MA) dispenser. After the assay plates were incubated at a 37C and 5% CO2 for 6 hr, 23 nL of compounds dissolved in DMSO, positive controls or DMSO only was transferred to the assay plate by a Pintool station (Kalypsys, San Diego, CA), followed by addition of 1 uL (1nM as final concentration) of 17-beta-estradiol (E2) in assay medium using a Flying Reagent Dispenser (FRD, Aurora Discovery, San Diego, CA). The plates were incubated at 37C and 5% CO2 for 16 hr. Then 1 uL of LiveBLAzer B/G FRET substrate was added using a Flying Reagent Dispenser, the plates were incubated at room temperature for 2 hours, and fluorescence intensity was measured by an Envision plate reader (PerkinElmer, Shelton, CT). For cell viability readout that measures cytotoxicity, 4 uL/well of CellTiter-Glo reagent was added into the assay plates using a FRD. After 30 min incubation at room temperature, the luminescence intensity in the plates was measured using a ViewLux (PerkinElmer) plate reader.
# On the % scale 0 is the no-effect control and ±100 the full control effect; potency means the concentration at half of the fitted maximal effect.
SMILES,"activity change, negative = cytotoxicity",Potency
CCN(CC)Cc1nccn1-c1ccc([N+](=O)[O-])cc1C(=O)c1ccccc1Cl,0.639% [at 42.5 µM] (inactive),
CC1(C)[C@H](/C=C2\CCSC2=O)[C@@H]1C(=O)OCc1coc(Cc2ccccc2)c1,-3.05% (inactive),
CCCCN(CCCC)C(=S)S,2.14% (inactive),
CCO/N=C(\CC)C1=C(O)CC(c2c(C)cc(C)cc2C)CC1=O (stereo not given),-23.3% (inactive),
CNN,4.45% (inactive),
O=c1[nH]c2cc(Cl)ccc2n1C1CCNCC1,0.631% [at 42.5 µM] (inactive),
CC(=O)[O-].CC(=O)[O-].[Co+2],1.87% (inactive),
BrCC(Br)(Br)Br,7.64% (inactive),
Clc1c(Cl)c(Cl)c(Cl)c(Cl)c1Cl,8.34% [at 8.39 µM] (inactive),
C[C@@H]1CC2=CC(=O)CC[C@@H]2[C@H]2CC[C@@]3(C)[C@@H](CC[C@]3(C)O)[C@@H]21,-0.237% [at 42.5 µM] (inactive),
CC(=O)[O-].CC(=O)[O-].O.O.[Zn+2],10.4% (inactive),
ClSC(Cl)(Cl)Cl,8.22% (inactive),
N#Cc1c2ccccc2cc2ccccc12,-3.55% (inactive),
CN1CCc2cc3c(cc2C1O)OCO3 (stereo not given),-4.46% (inactive),
[Cl-].[Cl-].[Sn+2],0.416% (inactive),
COP(=O)(OC)Oc1ccc([N+](=O)[O-])cc1,-1.36% (inactive),
CC(=O)C(Cl)C(=O)N(C)C (stereo not given),-6.02% (inactive),
Oc1ccc2[nH]cc(CCCCN3CC=C(c4ccccc4)CC3)c2c1,-21.9% [at 42.5 µM] (inactive),
CC(=O)[O][Pb]([c]1ccccc1)([c]1ccccc1)[c]1ccccc1,,5.45 µM (active)
CCC1(CC)C(=O)N=C(O)NC1=O,0.763% (inactive),

SMILES,"activity change, negative = cytotoxicity",Potency
CCOP(=S)(OCC)Oc1cc(C)nc(N(CC)CC)n1,0.387% (inactive),
CC(O)C(=O)[O][Hg][c]1ccccc1 (stereo not given),,4.33 µM (active)
C=CC(=C)C,-13.6% (inactive),
CC(=O)[O-].CC(=O)[O-].O.O.O.[Pb+2],1.2% (inactive),
Cc1cc2c3c(c1)C(c1ccccc1)=N[C@@H](NC(=O)c1ccncc1)C(=O)N3CC2,-7.28% (inactive),
CC(C)N(C(=O)SC/C(Cl)=C/Cl)C(C)C,5.41% (inactive),
O=[N+]([O-])c1cccc2cccc([N+](=O)[O-])c12,-12.6% (inactive),
CC(C)[C@@H](Nc1ccc(C(F)(F)F)cc1Cl)C(=O)OC(C#N)c1cccc(Oc2ccccc2)c1 (stereo not given in full),8.86% (inactive),
CC(C)C(Br)C(=O)NC(N)=O (stereo not given),3.74% [at 42.5 µM] (inactive),
CC1=C2C[C@H]3[C@@H](CC=C4C[C@@H](O)CC[C@@]43C)[C@@H]2CC[C@]12O[C@@H]1C[C@H](C)CN[C@H]1[C@H]2C,-9.3% [at 42.5 µM] (inactive),
OCC(Br)CBr (stereo not given),1.11% (inactive),
Cc1nn(-c2cc(NS(C)(=O)=O)c(Cl)cc2Cl)c(=O)n1C(F)F,-1.14% (inactive),
CNC(=O)Oc1cc(C)cc(C(C)C)c1,-17.5% (inactive),
C#CCC1=C(C)C(OC(=O)C2C(C=C(C)C)C2(C)C)CC1=O (stereo not given),-15% (inactive),
CC(Cl)CCl (stereo not given),-0.174% (inactive),
Oc1cc(Cl)c(Cl)c(Cl)c1Cl,-22.4% (inactive),
CC1CCCC1,-0.89% (inactive),
C#CC1(O)CCCCC1,1% (inactive),
COc1ccc2c3c1O[C@H]1[C@H](O)CC[C@H]4[C@@H](C2)N(C)CC[C@@]341,1.98% (inactive),
CCCCC(CC)COC(=O)c1ccccc1C(=O)OCC(CC)CCCC (stereo not given),4.66% (inactive),

# Source: PubChem BioAssay (Tox21)
